In the supplement of paper PMC8047044:

Experiments:
Neuro-2a [1] = test: neurite formation score, plate-normalized to DMSO control mean 5.04 (score (0-8 scale)); higher = more or longer neurites; conditions: 1 µM
Description: (§1)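 Neuro-2a mouse neuroblastoma cells in PLL-coated 96-well plates were pre-treated for 1 h in DMEM(+) with each kinase inhibitor at 1 µM, then switched to serum-free DMEM(-) with inhibitor to induce neurite outgrowth and fixed about 2-3 h later. Three blinded observers scored neurite formation from 0 (no neurites) to 8 (long neurites on almost all cells).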

Neuro-2a [2] = test: as above; conditions: 0.1 µM
Description: as §1, with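 “at 0.1” for “at 1”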

SMILES	neurite formation score (Neuro-2a [1])	neurite formation score (Neuro-2a [2])
Cc1[nH]nc2ccc(-c3cncc(OC[C@@H](N)Cc4ccccc4)c3)cc12	4.63	4.25
CC[C@H](Nc1ncnc2[nH]cnc12)c1nc2cccc(F)c2c(=O)n1-c1ccccc1 [CAL-101 (Idelalisib, GS-1101)]	4.57	4.71
Oc1ccc(Nc2nc(-c3ccc(Cl)cc3)cs2)cc1	4.21	2.42
CC(C)N(CCC(=O)c1ccc2ccccc2c1)Cc1ccccc1	5.02	4.92
CC(C)CC(=O)Nc1n[nH]c2c1CN(C(=O)C1CCN(C)CC1)C2(C)C	4.57	4.54
Cc1cnc(Nc2ccc(OCCN3CCCC3)cc2)nc1Nc1cccc(S(=O)(=O)NC(C)(C)C)c1	4.69	3.58
COc1cc2ncnc(Nc3cccc(Br)c3)c2cc1OC	4.14	5.09
CNCc1ccc(-c2cc(-c3nc(-c4ccc(S(=O)(=O)C(C)C)cc4)cnc3N)on2)cc1	1.29	3.25
CN1CCN(S(=O)(=O)c2ccc(-c3cnc(N)c(C(=O)Nc4cccnc4)n3)cc2)CC1	2.88	4.75
C=CC(=O)N1CCC[C@@H](n2nc(-c3ccc(Oc4ccccc4)cc3)c3c(N)ncnc32)C1	3.24	4.38
CC(C)Nc1cc(-c2c[nH]c(C(=O)N[C@H](CO)c3cccc(Cl)c3)c2)c(Cl)cn1	3.47	4.76
Cc1cc([C@@H](C)Nc2ccccc2C(=O)O)c2nc(N3CCOCC3)cc(=O)n2c1	4.57	4.54
Cc1cc(Nc2cc(N3CCN(C)CC3)nc(/C=C/c3ccccc3)n2)n[nH]1 [ENMD-2076 L-(+)-Tartaric acid]	3.8	4.76
